In PubChem BioAssay AID1159580 (chemical genetic matrix, 2015):
The campaign covered roughly 5,500 compounds. About 2,000 (36%) were called active. Roughly 18% stayed inconclusive and do not appear here. No stated cut-off is given here; in the data, active means normalized growth mostly below about 0.91 (no sharp cut-off); inconclusive means no clear call, values can overlap the other calls; inactive means mostly above about 0.92. This is one part of the list.

Test: chemical genetic growth profiling, strain panel (AID 1159580);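 further: tested at 20 µM; growth read once vehicle control cultures reached saturation at 30 °C; 1 = growth at the plate median or of vehicle wells; lower values mean less growth of the strain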
Details: S. cerevisiae deletion strains, growth OD
[1] = locus YHR030C, strain SLT2, active compounds read low
[2] = locus YHR079C, strain IRE1, active compounds read low
[3] = locus YJL095W, strain BCK1, active compounds read low
[4] = locus YJR066W, strain TOR1, active compounds read low
[5] = locus YLR113W, strain HOG1, active compounds read low
[6] = locus YNL183C, strain NPR1, active compounds read low
[7] = locus YOR231W, strain MKK1, active compounds read low
[8] = locus YPL256C, strain CLN2, active compounds read low

Measured: normalized growth

O=c1[nH][nH]c(=O)n1CCCc1cc2cccc3ccc4cccc1c4c32
inactive: locus YAR019C, strain CDC15, active compounds read low 1 | locus YBL105C, strain PKC1, active compounds read low 0.987 | locus YBR135W, strain CKS1, active compounds read low 0.998 | locus YBR136W, strain MEC1, active compounds read low 0.988 | locus YBR160W, strain CDC28, active compounds read low 0.994 | locus YDL017W, strain CDC7, active compounds read low 0.994 | locus YDL028C, strain MPS1, active compounds read low 0.992 | locus YDL101C, strain DUN1, active compounds read low 0.984 | locus YDL108W, strain KIN28, active compounds read low 0.988 | locus YDL132W, strain cdc53, active compounds read low 0.99 | locus YDL214C, strain PRR2, active compounds read low 0.968 | locus YDR052C, strain DBF4, active compounds read low 0.991 | locus YDR054C, strain cdc34, active compounds read low 0.994 | locus YDR226W, strain ADK1, active compounds read low 0.995 | locus YDR477W, strain SNF1, active compounds read low 0.979 | locus YER123W, strain YCK3, active compounds read low 0.949 | locus YER133W, strain GLC7, active compounds read low 0.97 | locus YFL009W, strain cdc4, active compounds read low 0.994 | locus YFL029C, strain CAK1, active compounds read low 0.999 | locus YFR003C, strain YPI1, active compounds read low 0.981 | locus YFR019W, strain FAB1, active compounds read low 0.935 | locus YFR028C, strain CDC14, active compounds read low 0.987 | locus YGR040W, strain KSS1, active compounds read low 0.95 | locus YGR052W, strain FMP48, active compounds read low 0.936 | locus YGR092W, strain DBF2, active compounds read low 0.9 | [1] 1.02 | [2] 1 | locus YHR082C, strain KSP1, active compounds read low 0.986 | locus YHR205W, strain SCH9, active compounds read low 0.915 | locus YIL147C, strain SLN1, active compounds read low 0.983 | [3] 0.873 | locus YJL128C, strain PBS2, active compounds read low 0.952 | locus YJL157C, strain FAR1, active compounds read low 0.99 | locus YJR016C, strain ILV3, active compounds read low 0.997 | locus YJR066W, strain TOR1 (second series), active compounds read low 0.927 | [4] 0.964 | locus YKL048C, strain ELM1, active compounds read low 0.956 | locus YKL067W, strain YNK1, active compounds read low 0.971 | locus YKL101W, strain HSL1, active compounds read low 0.937 | locus YKL193C, strain SDS22, active compounds read low 0.992 | locus YKL203C, strain TOR2, active compounds read low 0.985 | [5] 0.922 | locus YLR133W, strain CKI1, active compounds read low 0.952 | locus YLR403W, strain SFP1, active compounds read low 0.908 | locus YML070W, strain DAK1, active compounds read low 0.942 | locus YMR001C, strain CDC5, active compounds read low 0.992 | locus YMR205C, strain PFK2 (second series), active compounds read low 0.973 | locus YMR277W, strain FCP1, active compounds read low 0.989 | locus YNL006W, strain LST8, active compounds read low 0.993 | locus YNL020C, strain ARK1, active compounds read low 0.968 | locus YNL161W, strain CBK1, active compounds read low 0.993 | [6] 0.911 | locus YNL207W, strain RIO2, active compounds read low 0.995 | locus YNL222W, strain SSU72, active compounds read low 0.996 | locus YNL307C, strain MCK1 (second series), active compounds read low 0.909 | locus YOL078W, strain AVO1, active compounds read low 0.993 | locus YOL136C, strain PFK27, active compounds read low 0.94 | locus YOR061W, strain CKA2, active compounds read low 0.975 | locus YOR119C, strain RIO1, active compounds read low 0.993 | [7] 0.972 | locus YOR329C, strain SCD5, active compounds read low 0.991 | locus YPL031C, strain PHO85, active compounds read low 0.961 | locus YPL153C, strain RAD53, active compounds read low 0.963 | locus YPL204W, strain HRR25, active compounds read low 0.941 | locus YPL209C, strain IPL1, active compounds read low 0.988 | [8] 1.08 | locus YPR025C, strain CCL1, active compounds read low 0.998 | locus YPR106W, strain ISR1, active compounds read low 0.985 | locus YPR111W, strain DBF20, active compounds read low 0.973 | strain NNK1, active compounds read low 0.991 | strain TSCII, active compounds read low 0.994

C=CCSSCC=C
inactive: locus YAL021C, strain ccr4, active compounds read low 1.02 | locus YAL026C, strain drs2, active compounds read low 1.04 | locus YAL030W, strain snc1, active compounds read low 1.03 | locus YBL061C, strain skt5, active compounds read low 1.03 | locus YBR009C, strain hhf1, active compounds read low 1.03 | locus YBR023C, strain chs3, active compounds read low 1.02 | locus YBR171W, strain sec66, active compounds read low 1.04 | locus YBR231C, strain swc5, active compounds read low 1.04 | locus YBR279W, strain paf1, active compounds read low 1.02 | locus YCL011C, strain gbp2, active compounds read low 1.04 | locus YCL016C, strain dcc1, active compounds read low 1.03 | locus YCL061C, strain MRC1, active compounds read low 1.03 | locus YCL069W, strain vba3, active compounds read low 1.03 | locus YCR088W, strain abp1, active compounds read low 1.04 | locus YDL005C, strain med2, active compounds read low 1.05 | locus YDL040C, strain nat1, active compounds read low 1.03 | locus YDR001C, strain nth1, active compounds read low 1.04 | locus YDR069C, strain doa4, active compounds read low 1.03 | locus YDR137W, strain rgp1, active compounds read low 1.07 | locus YDR159W, strain sac3, active compounds read low 1.08 | locus YDR195W, strain ref2 1.04 | locus YDR297W, strain sur2, active compounds read low 1.03 | locus YDR334W, strain swr1, active compounds read low 1.03 | locus YDR335W, strain msn5, active compounds read low 1.04 | locus YDR392W, strain spt3, active compounds read low 0.901 | locus YEL003W, strain gim4, active compounds read low 1.03 | locus YEL037C, strain rad23, active compounds read low 1.03 | locus YEL061C, strain CIN8 (second series), active compounds read low 1.02 | locus YER015W, strain faa2, active compounds read low 1.03 | locus YER016W, strain bim1, active compounds read low 1.03 | locus YER111C, strain swi4, active compounds read low 1.06 | locus YER155C, strain BEM2 (second series), active compounds read low 0.951 | locus YFR010W, strain ubp6, active compounds read low 1.05 | locus YGL167C, strain pmr1, active compounds read low 1.04 | locus YGL173C, strain kem1, active compounds read low 1.05 | locus YGL227W, strain vid30, active compounds read low 1.05 | locus YGL240W, strain doc1, active compounds read low 1.05 | locus YGL253W, strain hxk2, active compounds read low 1.04 | locus YHR013C, strain ard1, active compounds read low 1.02 | locus YHR027C, strain rpn1, active compounds read low 1.04 | [1] 0.858 | locus YHR142W, strain chs7, active compounds read low 1.02 | locus YJL092W, strain hpr5, active compounds read low 1.04 | locus YJL095W, strain BCK1 (second series), active compounds read low 1.03 | locus YJL115W, strain asf1, active compounds read low 1.04 | locus YJL129C, strain trk1, active compounds read low 1.03 | locus YJL154C, strain vps35, active compounds read low 1.02 | locus YJL164C, strain tpk1, active compounds read low 1.01 | locus YJL166W, strain qcr8, active compounds read low 1.03 | locus YJL187C, strain SWE1, active compounds read low 1.03 | [4] 0.879 | locus YKL160W, strain elf1, active compounds read low 1.01 | locus YKR026C, strain gcn3, active compounds read low 1.03 | locus YKR091W, strain srl3, active compounds read low 1.03 | locus YLL001W, strain dnm1, active compounds read low 1.01 | locus YLL026W, active compounds read low 1.03 | locus YLL041C, strain sdh2, active compounds read low 1.03 | locus YLR027C, strain aat2, active compounds read low 1.03 | [5] 0.881 | locus YLR221C, strain rsa3, active compounds read low 1.01 | locus YLR258W, strain gsy2, active compounds read low 1.03 | locus YLR262C, strain YPT6 (second series), active compounds read low 1.03 | locus YLR320W, strain mms22, active compounds read low 1.05 | locus YLR342W, strain FKS1, active compounds read low 1.04 | locus YLR357W, strain rsc2, active compounds read low 0.974 | locus YLR370C, strain arc18, active compounds read low 1.04 | locus YLR384C, strain iki3, active compounds read low 1.03 | locus YML120C, strain ndi1, active compounds read low 1.02 | locus YMR058W, strain fet3, active compounds read low 1.03 | locus YMR125W, strain sto1, active compounds read low 1.01 | locus YMR129W, active compounds read low 1.04 | locus YMR205C, strain PFK2, active compounds read low 1.05 | locus YMR231W, strain pep5, active compounds read low 1.03 | locus YNL071W, strain lat1, active compounds read low 0.923 | [6] 0.864 | locus YNL209W, strain ssb2, active compounds read low 1.03 | locus YNL248C, strain rpa49, active compounds read low 0.96 | locus YNL322C, strain KRE1 (second series), active compounds read low 1.04 | locus YNR049C, strain mso1, active compounds read low 1.03 | locus YOR001W, strain rrp6, active compounds read low 1.01 | locus YOR070C, strain gyp1, active compounds read low 1.02 | locus YOR080W, strain dia2, active compounds read low 1.04 | locus YOR083W, strain WHI5, active compounds read low 0.998 | locus YOR106W, strain vam3, active compounds read low 1.04 | locus YOR265W, strain rbl2, active compounds read low 1.03 | locus YOR270C, strain vph1, active compounds read low 1.05 | locus YOR290C, strain snf2, active compounds read low 0.975 | locus YPL051W, strain arl3, active compounds read low 1 | locus YPL078C, strain atp4, active compounds read low 1.01 | locus YPL106C, strain sse1, active compounds read low 1.07 | locus YPL240C, strain hsp82, active compounds read low 1.03 | [8] 0.862
active: [2] 0.841 | [3] 0.822 | [7] 0.823
